# From PubChem BioAssay AID1520 (The Scripps Research Institute Molecular Screening Center, 2009)
# The other results are listed elsewhere or left out. Values without a mark were called inactive. Calls of active or inactive are those of the source.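 The calls were made as follows: active = cell growth inhibition above the hit limit set in the earlier mutant JAK2 cell screen (cut at about 27% in these data); inactive = the rest.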
# Experiment: parental Ba/F3 cell viability inhibition, counter-screen for JAK2V617F inhibitor project, murine pro-B, CellTiter-Glo luminescence (AID 1520);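 also: plate controls were DMSO-treated cells for no effect and JAK Inhibitor I control wells for full effect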
# Conditions: at 5.6 µM, active compounds read high, cells kept alive by added IL-3
row,SMILES,inhibition
1,Cc1cccc(NC(=O)c2ccc([N+](=O)[O-])o2)c1,10.6%
2,O=C(CCl)Nc1ccc(Sc2ccc(NC(=O)CCl)cc2)cc1,47.3% (active)
3,CN(Cc1ccc2nsnc2c1)Cc1nc(Cc2cccc(F)c2)no1,-7.97%
4,COc1ccccc1N1CCN(Cc2ccc(OC)c3ccccc23)CC1,-5.1%
5,c1ccc2c(c1)CSc1sccc1C2=C1CCNCC1,0.77%
6,CSCC(=O)N1CCCC(C(=O)c2cc(F)ccc2F)C1 (configuration not stated),-3.79%
7,COc1cc(OC)c(C(=O)NC2CCCCCC2)cc1OC,-5.51%
8,Cc1ccc(S(=O)(=O)C2(S(=O)(=O)c3ccc(C)cc3)CCCC2)cc1,32.1% (active)
9,CCC1CCCCN1CCCNC(=O)c1cc2c(Cl)nc3ccccc3c2s1 (configuration not stated),0.54%
10,O=c1oc2ccccc2cc1-c1cn(-c2ccccc2)c(=S)[nH]1,50% (active)
11,N#C/C=C\Oc1ccc(Cl)cc1N,-2.4%
12,COc1cc(OC)cc(C(=O)N[C@H](C(=O)Nc2nc3ccccc3[nH]2)C(C)C)c1,86% (active)
13,Cc1ccc(C2=NN(C)c3nc4ccccc4n3C2)cc1,-0.44%
14,Cn1c(CCN2CCCCCC2)nc2cc(NC(=O)Nc3ccccc3)ccc21,-5%
15,O=C(CCl)N(Cc1cccc([N+](=O)[O-])c1)c1cccc(Cl)c1,87.5% (active)
16,COc1ccc(OC)c(Nc2nc(-c3ccc(O)c(O)c3)cs2)c1,72.9% (active)
17,CCCn1c(NC(=O)C23CC4CC(CC(O)(C4)C2)C3)nc2ccccc21,-7.65%
